# PubChem BioAssay (Tox21)
# “And” between values parts separate entries of the source, which are not always exact repeats. Equal entries are not always repeated. A number with no mark means an inactive call. Results filed as inconclusive are left out. Where a call stands in place of a potency, no number is given. The source made the active and inactive calls. Unless noted, calls come from the whole dose curve; as a rule, active = well fitted curve in the direction sought with a large enough effect in the repeat runs; inconclusive = weak or mixed curves; inactive = no such curve, though single readings can be large; an effect the other way counts as inactive or inconclusive.
# Assays:
# [1] = qHTS assay to identify small molecule agonists of H2AX (AID 1224845; active = well fitted activation curve with a large enough effect in the signal ratio in the repeat runs, not every such curve was filed as active; the % refers to the signal ratio)
# How it was run: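 Wild-type CHO-K1 cells, plated overnight, exposed 3hr at 37C to 15 concentrations (0.76% DMSO final). Lysed, then HTRF anti-pH2AX (S139) cryptate and anti-H2AX-d2 antibodies, 24 hr room temperature; 665/620 nm emission read.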
# [2] = qHTS assay to identify small molecule agonists of the hypoxia (HIF-1) signaling pathway (AID 1224846; active = well fitted activation curve with a large enough effect in the signal ratio in the repeat runs, not every such curve was filed as active; the % refers to the signal ratio)
# How it was run: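 HRE-bla ME-180 beta-lactamase reporter cells in medium with 0.5% dialyzed FBS, pre-incubated 5 h then exposed to compounds 17 h at 37C, 5% CO2; reporter induction read with CCF4-AM FRET substrate.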
# [3] = qHTS assay to identify small molecule agonists of H2AX - cell viability counter screen (AID 1224847; calls by dose curve; note: top concentration of the series differs between compounds; nearly all actives have a fitted effect of over 30% in size)
# How it was run: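 Wild-type CHO-K1 cells (10% FBS medium) were plated overnight at 37C, exposed to compounds at 15 concentrations for 3 hr at 37C (0.76% DMSO final), and viability was read as CellTiter-Glo luminescence after 30 min at room temperature.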
# [4] = qHTS assay to identify small molecule antagonists of the estrogen related receptor (ERR) signaling pathway from Tox21 library (AID 1224848); note: nearly all actives have a fitted effect of over 50% in size
# How it was run: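 Luminescent reporter read-out (ONE-Glo) from NTP's ERR cell line after 18 h treatment at 37 C with DMSO-dissolved Tox21 compounds; cells pre-plated 6 h beforehand at 2,000 per well.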
# [5] = qHTS assay to identify small molecule agonists of the estrogen related receptor (ERR) signaling pathway from Tox21 library (AID 1224849; calls by dose curve; note: nearly all actives have a fitted effect of over 15% in size); conditions: ERR reporter cell line, ONE-Glo luciferase, 18 h
# How it was run: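 ERR reporter cells (NTP line) pre-incubated 6 hours at 37 C, then exposed to compounds for 18 hours at 37 C. ONE-Glo luciferase luminescence was read after 30 minutes at room temperature.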
# [6] = qHTS RealTime-Glo MT Cell Viability Assay in HepG2 cells - 24 hour (AID 1224867); note: nearly all actives have a fitted effect of over 50% in size
# How it was run: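 HepG2 suspension premixed with RealTime-Glo reagents is plated at 600 cells per well and left 5 h at 37 C/5% CO2. Compounds in DMSO then go in, and bioluminescence reflecting viable cell number is recorded over 40 h.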
# [7] = qHTS RealTime-Glo MT Cell Viability Assay in HEK293 cells - 32 hour (AID 1224868); note: nearly all actives have a fitted effect of over 50% in size; note: potency is the fitted concentration of half-maximal effect; for activity change, negative = cytotoxic: top concentration of the series differs between compounds
# How it was run: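 Reads taken at 0, 8, 16, 24, 32 and 40 h from the same wells. HEK293 cells (600/well) carried RealTime-Glo reagents from seeding, with compound added after a 5 h settle at 37 C.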
# [8] = A CellTox Green Cytotoxicity Assay to monitor cytotoxicity in HEK293 cells - 0 hour (AID 1224869); note: nearly all actives have a fitted effect of over 50% in size
# How it was run: (§1)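 HEK293 cells, 600/well, were preincubated 5 hours and then exposed to compounds at 37 C for up to 40 hours. A cell-impermeant cyanine dye staining dead-cell DNA was read by fluorescence at 0, 8, 16, 24, 32 and 40 h time points.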
# [9] = qHTS RealTime-Glo MT Cell Viability Assay in HepG2 cells - 40 hour (AID 1224870); note: nearly all actives have a fitted effect of over 50% in size
# How it was run: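 HepG2 cells (600/well) mixed with RealTime-Glo MT reagent, settled 5 h at 37 C/5% CO2 before compound addition. Nonlytic NanoLuc luminescence from viable-cell prosubstrate reduction read repeatedly during 40 h treatment at 37 C.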
# [10] = A CellTox Green Cytotoxicity Assay to monitor cytotoxicity in HEK293 cells - 40 hour (AID 1224871); note: nearly all actives have a fitted effect of over 45% in size
# How it was run: as §1
smiles,measurement,setting,value
CO[Si](OC)(OC)c1ccccc1,Potency,[1],inactive
same,Potency,[2],inactive
same,Potency,[3],inactive
same,Potency,[4],inactive
same,"activity change, positive = activation",[5]; at 92.4 µM (top of the series),18%
same,Potency,[6],inactive
same,Potency,[7],inactive
same,Potency,[8],inactive
same,Potency,[9],inactive
same,Potency,[10],inactive
CC(C)(C)NCC(O)COc1ccccc1OCC1CCCO1 (stereo not given),Potency,[1],inactive
same,Potency,[2],inactive
same,Potency,[3],inactive
same,Potency,[4],inactive
same,"activity change, positive = activation",[5]; at 42.5 µM (top of the series),4.72%
same,Potency,[6],inactive
same,Potency,[7],inactive
same,Potency,[8],inactive
same,Potency,[9],inactive
same,Potency,[10],inactive
CCC(CO)(CO)COCC(CC)(CO)CO,Potency,[1],inactive
same,Potency,[2],inactive
same,Potency,[3],inactive
same,Potency,[4],inactive
same,"activity change, positive = activation",[5]; at 92.4 µM (top of the series),6.39%
same,Potency,[6],inactive
same,Potency,[7],inactive
same,Potency,[8],inactive
same,Potency,[9],inactive
same,Potency,[10],inactive
C=CC(=O)OCCCCCCCC,Potency,[1],inactive
same,Potency,[2],inactive
same,Potency,[3],inactive
same,Potency,[4],inactive
same,"activity change, positive = activation",[5]; at 92.4 µM (top of the series),2.1%
same,Potency,[6],inactive
same,Potency,[8],inactive
same,Potency,[9],inactive
same,Potency,[10],inactive
CCCCN(CCO)CCCC,Potency,[1],inactive
same,Potency,[2],inactive
same,Potency,[3],inactive
same,Potency,[4],inactive
same,"activity change, positive = activation",[5]; at 92.4 µM (top of the series),1.42%
same,Potency,[6],inactive
same,Potency,[7],inactive
same,Potency,[8],inactive
same,Potency,[9],inactive
same,Potency,[10],inactive
COc1cc(C(=S)N2CCOCC2)ccc1O,Potency,[1],inactive
same,Potency,[2],inactive
same,Potency,[3],inactive
same,Potency,[4],inactive
same,"activity change, positive = activation",[5]; at 42.5 µM (top of the series),-0.619%
same,Potency,[6],inactive
same,Potency,[7],inactive
same,Potency,[8],inactive
same,Potency,[9],inactive
same,Potency,[10],inactive
CC(C)(C)c1ccccc1,Potency,[1],inactive
same,Potency,[2],inactive
same,Potency,[3],inactive
same,Potency,[4],inactive
same,"activity change, positive = activation",[5]; at 92.4 µM (top of the series),0.862%
same,Potency,[6],inactive
same,Potency,[8],inactive
same,Potency,[9],inactive
same,Potency,[10],inactive
COC(c1ccccc1)(c1ccccc1)[C@H](Oc1nc(C)cc(C)n1)C(=O)O,Potency,[1],inactive
same,Potency,[2],inactive
same,Potency,[3],inactive
same,Potency,[4],inactive
same,"activity change, positive = activation",[5]; at 42.5 µM (top of the series),0.278%
same,Potency,[6],inactive
same,Potency,[7],inactive
same,Potency,[8],inactive
same,Potency,[9],inactive
same,Potency,[10],inactive
CC(C)(O)CCC(C)(C)O,Potency,[1],inactive
same,Potency,[2],inactive
same,Potency,[3],inactive
same,Potency,[4],inactive
same,"activity change, positive = activation",[5]; at 92.4 µM (top of the series),-1.25%
same,Potency,[6],inactive
same,Potency,[7],inactive
same,Potency,[8],inactive
same,Potency,[9],inactive
same,Potency,[10],inactive
Cc1cccc(O)c1C,Potency,[1],inactive
same,Potency,[2],inactive
same,Potency,[3],inactive
same,Potency,[4],inactive
same,"activity change, positive = activation",[5]; at 92.4 µM (top of the series),0.54% and 10.2%
same,Potency,[6],inactive
same,Potency,[7],inactive
same,Potency,[8],inactive
same,Potency,[9],inactive
same,Potency,[10],inactive
C=C(C)C1CC=C(C)C(OC(C)=O)C1 (stereo not given),Potency,[1],inactive
same,Potency,[2],inactive
same,Potency,[3],inactive
same,Potency,[4],inactive
same,"activity change, positive = activation",[5]; at 92.4 µM (top of the series),2.18% and 0.969%
same,Potency,[6],inactive
same,Potency,[7],inactive
same,Potency,[8],inactive
same,Potency,[9],inactive
same,Potency,[10],inactive
Cc1occc(=O)c1OC(=O)C(C)C,Potency,[1],inactive
same,Potency,[2],inactive
same,Potency,[3],inactive
same,Potency,[4],inactive
same,"activity change, positive = activation",[5]; at 92.4 µM (top of the series),1.53%
same,Potency,[6],inactive
same,Potency,[8],inactive
same,Potency,[9],inactive
same,Potency,[10],inactive
COc1ccc(Cc2cnc(N)nc2N)cc1OC,Potency,[1],inactive
same,Potency,[2],inactive
same,Potency,[3],inactive
same,Potency,[4],inactive
same,"activity change, positive = activation",[5]; at 42.5 µM (top of the series),4.01%
same,Potency,[6],inactive
same,Potency,[7],inactive
same,Potency,[8],inactive
same,Potency,[9],inactive
same,Potency,[10],inactive
C=CS(=O)(=O)O,Potency,[1],inactive
same,Potency,[2],inactive
same,Potency,[3],inactive
same,Potency,[4],inactive
same,"activity change, positive = activation",[5]; at 92.4 µM (top of the series),-0.911%
same,Potency,[6],inactive
same,Potency,[7],inactive
same,Potency,[8],inactive
same,Potency,[9],inactive
same,Potency,[10],inactive
CCCCC/C=C/CC1CC(=O)OC1=O (stereo not given),Potency,[1],inactive
same,Potency,[2],inactive
same,Potency,[3],inactive
same,Potency,[4],inactive
same,"activity change, positive = activation",[5]; at 92.4 µM (top of the series),5.46%
same,Potency,[6],inactive
same,Potency,[7],inactive
same,Potency,[8],inactive
same,Potency,[9],inactive
same,Potency,[10],inactive
CC[C@@H](N)CO,Potency,[1],inactive
same,Potency,[2],inactive
same,Potency,[3],inactive
same,Potency,[4],inactive
same,"activity change, positive = activation",[5]; at 92.4 µM (top of the series),-0.0387%
same,Potency,[6],inactive
same,Potency,[8],inactive
same,Potency,[9],inactive
same,Potency,[10],inactive
OCC(CO)N[C@H]1C[C@](O)(CO)[C@@H](O)[C@H](O)[C@H]1O,Potency,[1],inactive
same,Potency,[2],inactive
same,Potency,[3],inactive
same,Potency,[4],inactive
same,"activity change, positive = activation",[5]; at 42.5 µM (top of the series),2.44%
same,Potency,[6],inactive
same,Potency,[7],inactive
same,Potency,[8],inactive
same,Potency,[9],inactive
same,Potency,[10],inactive
O=C(O)Cn1cnnn1,Potency,[1],inactive
same,Potency,[2],inactive
same,Potency,[3],inactive
same,Potency,[4],inactive
same,"activity change, positive = activation",[5]; at 42.5 µM (top of the series),4%
same,Potency,[6],inactive
same,Potency,[8],inactive
same,Potency,[9],inactive
same,Potency,[10],inactive
OCCN1CCNCC1,Potency,[1],inactive
same,Potency,[2],inactive
same,Potency,[3],inactive
same,Potency,[4],inactive
same,"activity change, positive = activation",[5]; at 92.4 µM (top of the series),9.65% and -11.4%
same,Potency,[6],inactive
same,Potency,[7],7.9 µM (active)
same,Potency,[8],inactive
same,Potency,[9],inactive
same,Potency,[10],inactive
CCCCCCCCCCCCCCCCCl,activation (H2AX phosphorylation),[1],1.73% [at 31.6 µM]
same,activation,[2],0.196% [at 15.8 µM]
same,"activity change, negative = cytotoxicity",[3],2.02% [at 31.6 µM]
same,"activity, negative = inhibition",[4],15.7% [at 19 µM]
same,"activity change, positive = activation",[5]; at 19 µM (top of the series),7.84%
same,"activity change, negative = cytotoxicity",[6],5.56% [at 15.8 µM]
same,"activity change, negative = cytotoxic",[7],-2.48% [at 15.8 µM]
same,cytotoxicity,[8],1.64% [at 15.8 µM]
same,"activity change, negative = cytotoxic",[9],12.5% [at 15.8 µM]
same,cytotoxicity increase,[10],10.8% [at 15.8 µM]
